Records with an inconclusive call do not appear. The source made the active and inactive calls. Unless noted, the call rests on the fitted dose curve.
Tests used:
[1] = biological target: Peroxisome proliferator-activated receptor delta (Homo sapiens) (UniProt Q03181); experiment: qHTS assay for small molecule agonists of peroxisome proliferator-activated receptor delta signaling (AID 588534);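 further: 0% = DMSO basal wells and 100% = positive control agonist at 10 µM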
Procedure, shortened: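 Reporter cells were plated and held 5 hrs at 37 C before compounds were added. After 18 hrs at 37 C, CCF4 dye was loaded for 2 hrs at RT and fluorescence measured.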

[2] = biological target: Glucocorticoid receptor (Homo sapiens) (UniProt P04150); experiment: qHTS assay for small molecule agonists of glucocorticoid receptor signaling (AID 588532; active means well fitted curve in the direction sought with a large enough effect in the signal ratio, with a control signal flat; the % refers to the signal ratio;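 further: 100% = dexamethasone at 0.1 µM and 0% = DMSO only wells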); conditions: HeLa MMTV-bla, beta-lactamase ratio, agonist, 18 h; activation: stronger effect = higher value, percent of dexamethasone control, DMSO zero
Procedure, shortened: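 Cells were plated and rested 3-5 h at 37 C, compounds were added in titration and incubated 18 h, then CCF4 substrate was loaded for 2 h at RT before reading blue/green fluorescence. EC50 came from Hill-equation fitting.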

[3] = biological target: Glucocorticoid receptor (Homo sapiens) (UniProt P04150); experiment: qHTS assay for small molecule antagonists of glucocorticoid receptor signaling (AID 588533; active means well fitted inhibition curve with a large enough effect in the signal ratio, with a control signal flat, not every such curve was filed as active; the % refers to the signal ratio; further: on the % scale 0 is the no-effect control and ±100 the full control effect)
Procedure, shortened: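 Antagonist-mode qHTS: compound titrations added to GRE-bla HeLa cells, then dexamethasone 2 nM final; 18 h, 37 C. CCF4 FRET fluorescence normalized to dexamethasone and DMSO; IC50 from Hill fit.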

[4] = biological target: Vitamin D3 receptor (Homo sapiens) (UniProt P11473); experiment: qHTS assay for small molecule antagonists of vitamin D receptor signaling (AID 588541);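 further: receptor activated by calcitriol during compound treatment; series mostly up to about 77 µM; on the % scale 0 is the no-effect control and ±100 the full control effect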
Procedure, shortened: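 VDR-UAS-bla HEK293T cells in 2% charcoal-stripped FBS were stimulated with 1-alpha,25-dihydroxyvitamin D3 (3 nM final) plus compound for 16 h at 37 C. The beta-lactamase CCF4 readout was normalized to 50 nM agonist and DMSO, and Hill fits gave IC50.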

[5] = biological target: Vitamin D3 receptor (Homo sapiens) (UniProt P11473); experiment: qHTS assay for small molecule agonists of vitamin D receptor signaling (AID 588543);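 further: 0% = DMSO basal and 100% = reference agonist control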
Procedure, shortened: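 β-lactamase reporter, VDR-UAS-bla HEK293T, agonist mode. Cells plated 5 h at 37 °C, compound titration 16 h at 37 °C, CCF4 dye 2 h RT, ratio 460/530 nm. Hill fit → EC50, efficacy vs 50 nM 1α,25-(OH)2D3.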

[6] = qHTS assay for small molecule agonists of retinoid X receptor alpha signaling (AID 588544); conditions: HEK293T RXRa-UAS-bla, beta-lactamase reporter, 18 h; 530 nm emission;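 on activation: 0% = DMSO basal wells and 100% = reference agonist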
[7] = biological target: Retinoic acid receptor RXR-alpha (Homo sapiens) (UniProt P19793); experiment: as above
[8] = qHTS assay for small molecule antagonists of retinoid X receptor alpha signaling (AID 588546; active means well fitted inhibition curve with a large enough effect in the signal ratio, with a control signal flat, not every such curve was filed as active; the % refers to the signal ratio;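 further: cells stimulated with 9-cis-retinoic acid as agonist; on the % scale 0 is the no-effect control and ±100 the full control effect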); conditions: HEK293T RXRa-UAS-bla, beta-lactamase ratio, antagonist mode; measured here: W530 green channel, cytotoxicity proxy
Procedure, shortened: (§1)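 Beta-lactamase reporter inhibition, read as CCF4 fluorescence ratio (ex 405, em 460/530 nm) after 2 h at RT. HEK293T UAS-bla cells, 2500/well, were stimulated with 9-cis-RA at 500 or 100 nM final alongside test compound for 18 h at 37 C.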

[9] = biological target: Retinoic acid receptor RXR-alpha (Homo sapiens) (UniProt P19793); experiment: as above; conditions: HEK293T RXRa-UAS-bla, beta-lactamase ratio, antagonist mode
Procedure, shortened: as §1

[10] = biological target: Thyroid hormone receptor beta (Homo sapiens) (UniProt P10828); experiment: qHTS assay for small molecule antagonists of thyroid hormone receptor beta signaling (AID 588547; active means well fitted inhibition curve with a large enough effect in the signal ratio, with a control signal flat, not every such curve was filed as active; the % refers to the signal ratio;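 further: cells stimulated with 0.4 nM T3 agonist during compound exposure; series mostly up to about 77 µM; on the % scale 0 is the no-effect control and ±100 the full control effect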); conditions: TR-UAS-bla HEK293, beta-lactamase ratio, antagonist mode, 18 h
Procedure, shortened: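 TR-UAS-bla GripTite HEK293 cells in 2% charcoal/dextran FBS medium; compounds 0.59 nM to 92 uM with T3 at 0.4nM final, 18 h at 37 C. Beta-lactamase read by CCF4 fluorescence (460/530 nm); Hill fits gave IC50 and efficacy.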

[11] = qHTS assay for small molecule activators of the p53 signaling pathway (AID 651743; active means well fitted activation curve with a large enough effect in the signal ratio, not every such curve was filed as active; the % refers to the signal ratio; further: series mostly up to about 92 µM; % of control where 0% means no effect); conditions: HCT-116 p53RE-bla, beta-lactamase FRET ratio, 16 h; activation: stronger effect = higher value
Procedure, shortened: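 HCT-116 p53RE-bla, 4,000 cells/well; 5 h settle; cpd/DMSO 16 h, 37 C; LiveBLAzer B/G 2 h RT; fluorescence intensity.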

[12] = qHTS assay for small molecule activators of the nuclear factor-kappa B (NF-kB) signaling pathway (AID 651749; active means well fitted activation curve with a large enough effect in the signal ratio; the % refers to the signal ratio; further: series mostly up to about 77 µM; % of control where 0% means no effect); conditions: NF-kB-bla ME-180 cells, beta-lactamase FRET ratio, 16 h; activation: stronger effect = higher value
Procedure, shortened: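 Incubation lasted 16 hr at 37C in 5% CO2 after 23 nL compound addition to ME-180 NF-kB-bla cells. Activation appears as beta-lactamase-mediated FRET loss.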

[13] = qHTS assay for environmental chemicals that activate the Aryl hydrocarbon Receptor (AhR) signaling pathway (AID 651777; active means well fitted curve in the direction sought with a large enough effect; an effect the other way counts as inactive or inconclusive; further: nearly all actives have a fitted effect of over 15% in size; further: potency means the concentration at half of the fitted maximal effect; on activation: % of control where 0% means no effect); conditions: 1A2-DRE human hepatoma cells, luciferase, 24 h; activation: stronger effect = higher value
Procedure, shortened: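 1A2-DRE human hepatoma reporter line; 1,200 cells/well; cmpd or DMSO 24 h, 37 C/5% CO2; One-Glo 30 min RT; luciferase lum.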

[14] = biological target: Peroxisome proliferator-activated receptor alpha (Homo sapiens) (UniProt Q07869); experiment: qHTS assay for small molecule agonists of the peroxisome proliferator-activated receptor alpha (PPARalpha) signaling pathway (AID 651778; active means well fitted curve in the direction sought with a large enough effect; an effect the other way counts as inactive or inconclusive; further: % of control where 0% means no effect); conditions: PathHunter PPARalpha complementation, chemiluminescence, 6 h; max response: stronger effect = higher value
Procedure, shortened: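 Enzyme-fragment complementation assay in which ligand-bound PPARalpha translocates and forms an active enzyme that generates chemiluminescence. Cells were plated overnight, exposed to compound for 6 hr at 37 C, and then given detection reagent for 60 min at room temperature.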

[15] = qHTS assay for small molecule agonists of the antioxidant response element (ARE) signaling pathway measured by Nrf2-dependant transcriptional activity (AID 720636; active means well fitted curve in the direction sought with a large enough effect in the repeat runs; an effect the other way counts as inactive or inconclusive;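 further: HepG2 cells with an ARE-driven luciferase reporter; % of control where 0% means no effect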)
Procedure, shortened: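 Cells: ARE-luc HepG2 with Nrf2-responsive luciferase. Medium contained 1% dialyzed FBS. Compound exposure lasted 16 hr at 37 C and 5% CO2, followed by ONE-Glo luciferase detection.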

[16] = qHTS assay for small molecule agonists of the antioxidant response element (ARE) signaling pathway measured by Nrf2-dependant transcriptional activity - cell viability counter screen (AID 720653; active means well fitted curve in the direction sought with a large enough effect in the repeat runs; an effect the other way counts as inactive or inconclusive; further: on the % scale 0 is the no-effect control and ±100 the full control effect); conditions: ARE-bla HepG2 viability, CellTiter-Glo ATP luminescence, 16 h; max response: stronger effect = lower value
Procedure, shortened: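 ARE-bla HepG2 cells treated with compounds for 16 h at 37C; this counter screen measures viability as intracellular ATP by CellTiter-Glo luminescence after 30 min at room temperature.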

[17] = qHTS assay for cell viability of HEK293 cells (AID 743288; active means well fitted curve in the direction sought with a large enough effect; an effect the other way counts as inactive or inconclusive; further: on the % scale 0 is the no-effect control and ±100 the full control effect; nearly all actives have a fitted effect of over 50% in size); conditions: ATP luminescence (CellTiter-Glo), 18 h; max response: stronger effect = lower value
Procedure, shortened: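 Environmental chemicals tested in qHTS format against parental HEK293 cells; 18 h treatment, 37 C; read-out ATP luminescence (CellTiter-Glo), 30 min RT development.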

[18] = qHTS assay for small molecule antagonists of peroxisome proliferator-activated receptor delta signaling (AID 588535; active means well fitted inhibition curve with a large enough effect in the signal ratio, with a control signal flat, not every such curve was filed as active; the % refers to the signal ratio;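 on max response: cells co-treated with a PPAR-delta agonist as stimulator during compound exposure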); conditions: HEK293T PPARd-UAS-bla, beta-lactamase FRET ratio, 18 h; 460 nm channel
Procedure, shortened: (§2)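 Cells were seeded at 4000 per well in assay medium containing 2% charcoal/dextran FBS and held 5 hrs at 37 C. Compounds were then added for 18 hrs. CCF4 substrate was applied for 2 hrs at room temperature before fluorescence reading.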

[19] = biological target: Peroxisome proliferator-activated receptor delta (Homo sapiens) (UniProt Q03181); experiment: as above
Procedure, shortened: as §2

[20] = biological target: Thyroid hormone receptor beta (Homo sapiens) (UniProt P10828); experiment: qHTS assay for small molecule agonists of thyroid hormone receptor beta signaling (AID 588545)
Procedure, shortened: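 Cells (2500/well) were seeded, incubated 4 hrs at 37 C, dosed with a compound series, incubated 18 hrs, loaded with CCF4 dye for 2 hrs at RT, then read for fluorescence. Data were scaled between DMSO (0%) and 10 nM T3 (100%).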

[21] = qHTS assay for small molecule agonists of the antioxidant response element (ARE) signaling pathway (AID 651741; active means well fitted activation curve with a large enough effect in the signal ratio; the % refers to the signal ratio; further: potency means the concentration at half of the fitted maximal effect; on activation: % of control where 0% means no effect)
Procedure, shortened: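 HepG2 ARE-bla cells plated at 2,000 cells/well and incubated 5 h at 37 C/5% CO2 received 23 nL compound in DMSO. After 16 h at 37 C, LiveBLAzer B/G FRET substrate was applied for 2 h at room temperature and fluorescence read.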

[22] = qHTS assay for cell viability of the p53RE-bla HCT-116 cell line (AID 743292; active means well fitted curve in the direction sought with a large enough effect; an effect the other way counts as inactive or inconclusive; further: nearly all actives have a fitted effect of over 55% in size; further: potency means the concentration at half of the fitted maximal effect)
Procedure, shortened: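 HCT-116 p53RE-bla cells seeded 4,000/well; 5 h at 37 C; compound (DMSO) added; 16 h at 37 C; CellTiter-Glo added, 30 min RT; luminescence read.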

[23] = biological target: Nuclear receptor subfamily 1 group I member 2 (Rattus norvegicus) (UniProt Q9R1A7); experiment: qHTS assay for small molecule activators of the rat pregnane X receptor (rPXR) signaling pathway (AID 651751; call rule not given here; further: 0% is about no effect); conditions: rPXR reporter cells, luciferase (One-Glo), 24 h
[24] = qHTS assay for small molecule activators of the human pregnane X receptor (PXR) signaling pathway (AID 720659; call rule not given here; further: 0% is about no effect)
[25] = biological target: Peroxisome proliferator-activated receptor gamma (Homo sapiens) (UniProt P37231); experiment: qHTS assay for small molecule antagonists of peroxisome proliferator-activated receptor gamma signaling (AID 588537; active means well fitted inhibition curve with a large enough effect in the signal ratio, with a control signal flat, not every such curve was filed as active; the % refers to the signal ratio;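 further: reporter cells co-stimulated with 50 nM rosiglitazone agonist during compound treatment; % of control where 0% means no effect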)
Procedure, shortened: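 Step one: plate 3000 HEK293 UAS-bla cells per well in medium with 1% stripped serum and hold 6-6.5 h at 37 C. Step two: add compound and 50 nM agonist for 16 h. Step three: CCF4 loading, fluorescence read.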

Chain of Retinoic acid receptor RXR-alpha (Homo sapiens) (P19793 whole entry, looked up): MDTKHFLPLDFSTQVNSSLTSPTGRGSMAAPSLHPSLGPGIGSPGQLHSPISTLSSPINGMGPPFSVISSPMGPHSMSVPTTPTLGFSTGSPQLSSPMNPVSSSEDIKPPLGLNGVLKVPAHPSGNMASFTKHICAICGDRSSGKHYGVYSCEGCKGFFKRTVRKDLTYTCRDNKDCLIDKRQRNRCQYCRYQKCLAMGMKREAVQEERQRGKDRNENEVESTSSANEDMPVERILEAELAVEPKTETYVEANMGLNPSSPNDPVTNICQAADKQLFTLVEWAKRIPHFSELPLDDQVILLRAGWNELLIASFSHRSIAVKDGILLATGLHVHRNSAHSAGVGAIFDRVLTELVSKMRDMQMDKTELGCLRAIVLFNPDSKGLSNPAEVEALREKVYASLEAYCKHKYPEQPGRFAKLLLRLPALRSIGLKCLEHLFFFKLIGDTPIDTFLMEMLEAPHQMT
Chain of Thyroid hormone receptor beta (Homo sapiens) (P10828 whole entry, looked up): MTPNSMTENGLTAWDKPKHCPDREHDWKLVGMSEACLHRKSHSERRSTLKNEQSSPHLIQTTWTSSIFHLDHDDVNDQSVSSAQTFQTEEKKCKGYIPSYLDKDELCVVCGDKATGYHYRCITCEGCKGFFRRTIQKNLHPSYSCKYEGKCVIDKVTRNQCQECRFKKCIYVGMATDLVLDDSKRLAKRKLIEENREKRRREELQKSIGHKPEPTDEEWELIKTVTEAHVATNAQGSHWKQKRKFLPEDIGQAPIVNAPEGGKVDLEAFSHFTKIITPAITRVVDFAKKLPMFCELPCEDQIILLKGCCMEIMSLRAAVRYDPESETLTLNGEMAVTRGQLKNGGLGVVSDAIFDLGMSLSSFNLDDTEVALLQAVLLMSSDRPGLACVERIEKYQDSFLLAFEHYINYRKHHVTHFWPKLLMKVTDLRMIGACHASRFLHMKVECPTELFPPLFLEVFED
Chain of Glucocorticoid receptor (Homo sapiens) (P04150 whole entry, looked up): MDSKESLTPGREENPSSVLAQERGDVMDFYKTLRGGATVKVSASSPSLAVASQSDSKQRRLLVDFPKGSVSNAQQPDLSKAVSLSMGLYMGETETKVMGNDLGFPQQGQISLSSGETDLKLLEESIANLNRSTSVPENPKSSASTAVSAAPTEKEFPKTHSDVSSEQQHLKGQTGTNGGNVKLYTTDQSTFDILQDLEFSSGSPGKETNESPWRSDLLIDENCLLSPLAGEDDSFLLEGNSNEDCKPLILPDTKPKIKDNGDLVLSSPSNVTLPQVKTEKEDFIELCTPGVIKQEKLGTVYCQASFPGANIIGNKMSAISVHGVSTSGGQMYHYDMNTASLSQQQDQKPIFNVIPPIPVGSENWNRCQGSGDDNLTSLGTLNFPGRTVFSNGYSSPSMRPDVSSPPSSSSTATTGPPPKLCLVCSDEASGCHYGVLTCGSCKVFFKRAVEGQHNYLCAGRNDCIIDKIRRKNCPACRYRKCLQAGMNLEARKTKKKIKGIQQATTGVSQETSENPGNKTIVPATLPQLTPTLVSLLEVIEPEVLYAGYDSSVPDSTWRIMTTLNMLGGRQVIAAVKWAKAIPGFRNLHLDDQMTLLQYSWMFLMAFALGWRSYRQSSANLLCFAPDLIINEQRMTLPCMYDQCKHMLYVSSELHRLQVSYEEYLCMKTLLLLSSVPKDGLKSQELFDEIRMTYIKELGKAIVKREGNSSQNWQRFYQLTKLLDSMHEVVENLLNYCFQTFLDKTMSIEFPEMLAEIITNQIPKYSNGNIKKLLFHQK
Chain of Peroxisome proliferator-activated receptor alpha (Homo sapiens) (Q07869 whole entry, looked up, the tested form may be a part): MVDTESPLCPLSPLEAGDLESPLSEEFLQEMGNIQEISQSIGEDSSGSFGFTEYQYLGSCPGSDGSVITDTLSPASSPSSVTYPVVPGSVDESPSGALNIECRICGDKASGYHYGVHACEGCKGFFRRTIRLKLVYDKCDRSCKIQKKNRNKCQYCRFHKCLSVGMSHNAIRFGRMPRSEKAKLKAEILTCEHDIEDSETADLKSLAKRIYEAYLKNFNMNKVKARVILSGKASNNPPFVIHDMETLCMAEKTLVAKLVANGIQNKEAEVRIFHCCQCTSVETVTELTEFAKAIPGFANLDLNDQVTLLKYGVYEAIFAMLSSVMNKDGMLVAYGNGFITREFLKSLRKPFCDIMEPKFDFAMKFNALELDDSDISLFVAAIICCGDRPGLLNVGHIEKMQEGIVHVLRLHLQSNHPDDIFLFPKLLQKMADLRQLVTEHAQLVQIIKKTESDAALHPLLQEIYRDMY
Chain of Peroxisome proliferator-activated receptor delta (Homo sapiens) (Q03181 whole entry, looked up): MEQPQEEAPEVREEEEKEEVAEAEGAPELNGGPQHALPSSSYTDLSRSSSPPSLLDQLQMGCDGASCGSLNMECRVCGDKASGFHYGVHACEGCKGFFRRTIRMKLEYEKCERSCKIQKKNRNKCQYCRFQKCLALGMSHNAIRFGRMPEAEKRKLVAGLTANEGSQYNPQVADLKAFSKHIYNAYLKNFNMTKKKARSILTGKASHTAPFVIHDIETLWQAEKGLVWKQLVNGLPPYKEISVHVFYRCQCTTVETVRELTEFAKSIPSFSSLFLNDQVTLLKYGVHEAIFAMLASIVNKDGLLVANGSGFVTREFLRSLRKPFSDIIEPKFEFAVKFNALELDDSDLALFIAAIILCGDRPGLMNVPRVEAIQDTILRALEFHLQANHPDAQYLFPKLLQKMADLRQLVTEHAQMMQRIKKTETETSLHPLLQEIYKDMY
Chain of Vitamin D3 receptor (Homo sapiens) (P11473 whole entry, looked up): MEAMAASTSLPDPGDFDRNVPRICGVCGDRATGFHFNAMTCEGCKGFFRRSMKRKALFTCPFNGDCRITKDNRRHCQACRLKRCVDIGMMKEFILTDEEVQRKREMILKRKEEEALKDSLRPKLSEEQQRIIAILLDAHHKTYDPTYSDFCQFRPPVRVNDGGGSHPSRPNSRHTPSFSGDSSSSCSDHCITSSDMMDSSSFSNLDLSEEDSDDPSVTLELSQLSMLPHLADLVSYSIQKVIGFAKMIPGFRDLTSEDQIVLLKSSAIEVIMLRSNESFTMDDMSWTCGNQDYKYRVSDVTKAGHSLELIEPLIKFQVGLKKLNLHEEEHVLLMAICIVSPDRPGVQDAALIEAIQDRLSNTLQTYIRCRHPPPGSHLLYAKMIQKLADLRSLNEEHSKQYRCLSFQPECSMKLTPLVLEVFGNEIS
Chain of Nuclear receptor subfamily 1 group I member 2 (Rattus norvegicus) (Q9R1A7 whole entry, looked up): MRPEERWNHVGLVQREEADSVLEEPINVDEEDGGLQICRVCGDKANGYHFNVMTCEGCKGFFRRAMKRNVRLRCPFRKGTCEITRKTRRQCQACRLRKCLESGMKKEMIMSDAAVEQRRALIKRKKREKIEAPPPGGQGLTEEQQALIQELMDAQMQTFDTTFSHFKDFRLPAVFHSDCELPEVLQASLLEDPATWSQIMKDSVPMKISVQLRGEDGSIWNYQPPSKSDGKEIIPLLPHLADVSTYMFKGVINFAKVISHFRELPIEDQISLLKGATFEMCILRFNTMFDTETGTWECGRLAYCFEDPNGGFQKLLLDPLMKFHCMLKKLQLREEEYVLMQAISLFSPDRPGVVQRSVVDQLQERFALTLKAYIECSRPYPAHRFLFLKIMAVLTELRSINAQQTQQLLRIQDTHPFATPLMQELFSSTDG
Chain of Peroxisome proliferator-activated receptor gamma (Homo sapiens) (P37231 whole entry, looked up): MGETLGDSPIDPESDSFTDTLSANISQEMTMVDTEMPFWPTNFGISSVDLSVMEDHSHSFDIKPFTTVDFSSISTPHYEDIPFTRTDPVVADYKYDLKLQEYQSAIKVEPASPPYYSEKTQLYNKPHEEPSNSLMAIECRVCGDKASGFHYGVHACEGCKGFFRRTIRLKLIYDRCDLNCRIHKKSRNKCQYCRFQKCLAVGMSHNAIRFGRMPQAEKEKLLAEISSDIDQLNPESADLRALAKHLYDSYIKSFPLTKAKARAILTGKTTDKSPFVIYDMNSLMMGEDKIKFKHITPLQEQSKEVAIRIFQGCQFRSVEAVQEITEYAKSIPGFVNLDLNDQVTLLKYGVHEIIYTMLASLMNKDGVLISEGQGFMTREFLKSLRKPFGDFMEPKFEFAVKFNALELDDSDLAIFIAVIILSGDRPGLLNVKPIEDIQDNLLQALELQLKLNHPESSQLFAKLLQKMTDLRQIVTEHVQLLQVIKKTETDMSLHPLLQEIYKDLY

CCCCC(=O)N(C)C
inactive: outcome [1]

C#CC(C)(C)NC(=O)c1cc(Cl)cc(Cl)c1
inactive: activation [2] -9.44% | Potency [3] | outcome [1] | Potency [4] | outcome [5] | Potency [7] | max response [9] -9.81% | activity change % (negative = inhibition) [10] 3.53% | activation [11] -3.76% | activation [12] -1.42% | activation [13] -1.14% | max response [14] 7.64% | Potency [15] | max response [16] 4.89% | max response [17] 5.07%
-11.2%: max response [8]
-7.53%: max response [6]

CCCSC(=O)N(CCC)CCC
26.4%: max response [18]
inactive: activation [2] -2.67% | Potency [3] | outcome [1] | Potency [19] | Potency [4] | outcome [5] | Potency [7] | Potency [20] | Potency [21] | activation [11] 5.3% | activation [12] 0.695% | activation [13] 1.67% | Potency [15] | max response [16] -2.88% | max response [17] -7.74% | Potency [22] | max response [23] 1.18% | outcome [24]
-0.108%: max response [6]

OC(c1ccc(Cl)cc1)(c1cncnc1)c1ccccc1Cl (configuration not stated)
31.8%: max response [18]
8.06%: max response [8]
inactive: activation [2] -10.1% | outcome [1] | Potency [19] | outcome [5] | Potency [20] | max response [9] -39.6% | activation [11] -2.63% | activation [13] 2.31% | max response [14] -4.62% | Potency [15] | max response [16] -4.24% | max response [17] -17.1% | Potency [22]

O=C1C(Cl)=C(Cl)C(=O)c2ccccc21
active: Potency [21] 2.73 µM | Potency [13] 50.1 µM | Potency [22] 50.1 µM
inactive: activation [2] -5.64% | outcome [5] | max response [14] -10.7% | outcome [24]

CCOP(=S)(Oc1cnc(C(C)(C)C)nc1)OC(C)C (configuration not stated)
-24.6%: max response [18]
10.2%: max response [8]
-5.29%: max response [6]
inactive: activation [2] 2.58% | Potency [3] | outcome [1] | Potency [19] | Potency [25] | outcome [5] | Potency [7] | Potency [20] | max response [9] 1.44% | activity change % (negative = inhibition) [10] 4.48% | activation [11] -2.32% | activation [12] -0.139% | activation [13] 6.61% | max response [14] -0.258% | Potency [15] | max response [16] -5.89% | max response [17] -6.73% | Potency [22] | max response [23] 6.76%

From PubChem BioAssay (NCATS)
